# Source: PubChem (National Center for Advancing Translational Sciences (NCATS))
# In the library only some 7.4% were active in any assay of this set; here they are far more common.
# ELG1 genotoxic: inducers of genotoxicity in HEK293T ELG1-luciferase cells | 330,000 compounds, 1.3% hits | HEK293T ELG1-luciferase reporter, luminescence, 16 h | AID 504466 | Potency, µM (titrated, usually from 46 µM), without a hit: at the highest dose activity change, positive = activation, usual class: activators; note: % of control where 0% means no effect; nearly all actives have a fitted effect of over 60% in size
#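 Reporter readout depends on ELG1 protein level, which increases with genetic stress. After 16 hr compound exposure at 37 °C, luciferase activity was quantified using ONE-Glo.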
# Rab9 promoter act: activators of Rab9 promoter. Huh7 Rab9 promoter-luciferase reporter, luminescence, 24 h. Potency, µM (series often up to 9.22 µM), inactives show at the top dose activation, negative = inhibition, most hits filed as activators. AID 485297. 320,000 compounds, 2.8% hits; note: % of control where 0% means no effect; nearly all actives have a fitted effect of over 60% in size
#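 Luminescence read-out: Huh7 cells stably expressing Rab9-luciferase, treated 24 h with compound at 37 °C, then lysed with luciferase reagent for 10 min at ambient before reading.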
# NPC1 prom act: activators of NPC1 promoter; Huh7 NPC1 promoter luciferase reporter, 24 h; Potency, µM (top dose mostly 9.22 µM), for inactives: at the top dose activation, most hits filed as activators; 320,000 compounds, 2.4% hits; AID 485313; note: % of control where 0% means no effect; nearly all actives have a fitted effect of over 60% in size
#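 Compounds in DMSO were transferred onto Huh7 NPC1-luciferase reporter cells pre-incubated 2 h; after 24 h at 37 °C, Amplite reagent was dispensed and luminescence recorded 10 min later.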
# FLuc counter: counter-screen for miR-21 project: firefly luciferase inhibitors or activators. purified FLuc, Km substrates, luminescence inhibition. Potency, µM (titrated, usually from 57.5 µM), for the others: at the highest dose activity change, negative = inhibition, actives largely listed as inhibitors. 360,000 compounds, 6.9% hits. AID 588342;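 note: plate controls were vehicle for no effect and reference inhibitor for full effect; nearly all actives have a fitted effect of over 55% in size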
# Target sequence (P08659 whole entry, looked up): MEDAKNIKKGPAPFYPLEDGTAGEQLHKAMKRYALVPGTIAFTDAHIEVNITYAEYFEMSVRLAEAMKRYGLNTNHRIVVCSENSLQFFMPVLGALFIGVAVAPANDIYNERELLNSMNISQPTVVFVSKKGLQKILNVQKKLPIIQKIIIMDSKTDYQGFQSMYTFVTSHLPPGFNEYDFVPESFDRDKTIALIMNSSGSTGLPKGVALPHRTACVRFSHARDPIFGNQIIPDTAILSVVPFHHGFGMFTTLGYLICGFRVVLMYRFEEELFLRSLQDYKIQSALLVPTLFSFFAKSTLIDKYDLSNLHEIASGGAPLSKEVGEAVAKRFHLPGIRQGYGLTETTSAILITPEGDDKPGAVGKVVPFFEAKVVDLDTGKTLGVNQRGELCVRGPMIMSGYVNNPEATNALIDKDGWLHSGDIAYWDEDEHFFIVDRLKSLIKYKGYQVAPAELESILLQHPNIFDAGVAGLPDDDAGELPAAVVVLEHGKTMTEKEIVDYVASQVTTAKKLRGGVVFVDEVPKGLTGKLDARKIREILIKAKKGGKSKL
#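 Purified P. pyralis luciferase, 10 nM final, with Km-level 10 uM D-luciferin and 10 uM ATP in 50 mM Tris acetate pH 7.5, 10 mM Mg acetate, 0.01% Tween-20, 0.05% BSA; 6-point qHTS titration about 60 µM downward; luminescence read.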
# SMN2 splice up: enhancers of SMN2 splice variant expression; HEK293 SMN2-luciferase splicing reporter, luminescence, 30-36 h; Potency, µM (titrated, usually from 46.1 µM), for inactives: at the highest dose activity change, positive = activation, most hits filed as activators; 210,000 compounds, 2.8% hits; AID 1458; note: % of control where 0% means no effect; nearly all actives have a fitted effect of over 55% in size
#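 qHTS luciferase splicing reporter: luminescence rises when SMN2 exon 7 is included in transfected HEK293 cells. Compound exposure lasted 30-36 h at 37C, with 4.5 mM final sodium butyrate as control, followed by a ONE-Glo read.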
# Active calls of the source: *; ? = inconclusive; . = no result shown; [ ] = remark or other dose. Calls come from the whole dose curve; as a rule, active = well fitted curve in the direction sought with a large enough effect; inconclusive = small, poorly fitted or top-dose-only effect, or another doubt; inactive = no such curve, though single readings can be large; an effect the other way counts as inactive or inconclusive. Potency is the fitted concentration of half-maximal effect.
SMILES,ELG1 genotoxic,Rab9 promoter act,NPC1 prom act,FLuc counter,SMN2 splice up
O=C(c1ccc(NC(=O)C2(c3ccccc3)CCCC2)cc1)N1CCOCC1,-5%,-1%,-1%,-3%,.
O=C(CSc1nc(=O)n(Cc2ccco2)c2c1CCC2)NCc1ccc(Cl)cc1,.,.,.,-17%,.
Cc1cccc(NC(=S)NNC(=O)c2ccco2)c1,1%,1%,-3%,?,19%
COc1ccc(-c2nc(C)c(CCNC(=O)c3cccs3)s2)cc1,.,.,.,27µM*,.
COc1cccc([C@@H]2Oc3ccc(OC)cc3C(=O)[C@H]2OC(=O)NS(=O)(=O)c2ccc(C)cc2)c1,.,.,.,.,11µM*
CCc1ccc(OCc2cnc(Cl)s2)cc1,?,23%,18%,21µM*,10%
CCOC(=O)c1ccc(N2C(=O)c3[nH]nc(-c4ccc(OCC)cc4)c3C2c2cccs2)cc1 (configuration not stated),.,.,.,-6%,-9%
O=C(NC(=O)c1ccccc1F)OCc1ccc(Cl)cc1Cl,2%,13%,8%,12µM*,.
CC(C)(C)c1ccc(C(=O)O/N=C(\N)c2ccccc2)cc1,?,-12%,-16%,0.76µM*,.
CCC(C)c1ccc(OCC(=O)Nc2cccc(-c3nc4ncccc4o3)c2)cc1 (configuration not stated),.,.,.,7.6µM*,3%
CC(=Nc1ccc(O)cc1)c1sc2ccccc2c1O,4.6µM*,1.1µM*,1.8µM*,2.4µM*,10µM*
C#CC(N)CCC(=O)O (configuration not stated),.,-2%[46.1 µM],1%[46.1 µM],.,6%
Cc1ccc(N=Nc2c(N)n[nH]c2N)cc1,?,18%,?,15µM*,.
COc1ccc2c(c1)CC/C(=C\c1ccc(C)o1)C2=O,?,2.8µM*,2.5µM*,2.4µM*,.
NC(=O)[C@@H]1CC2(CC(c3cccc(NC(=O)COc4ccc(Cl)cc4)c3)=NO2)CN1C(=O)COc1ccc(Cl)cc1 (some centres not stated),-15%,-18%,-9%,12µM*,.
O=C(Nc1ccc(F)cc1)Nc1ccc2c(c1)OCO2,1%,-5%,8%,3%,.
CC1CCc2c(sc(/N=C/c3ccco3)c2C(N)=O)C1 (configuration not stated),?,28%,?,5.4µM*,.
Cc1ccc(-c2nc3cc(NS(=O)(=O)c4ccc(C)cc4)ccc3o2)cc1,6%,6%,-1%,?,-8%
Cc1nn(-c2ccc(N3CCOCC3)nn2)c(C)c1CCC(=O)Nc1ccc(F)cc1F,.,.,.,-12%,.
Cc1ccc(C(=O)/C=C/NCc2ccc(F)cc2)cc1,10%,5%,-3%,17µM*,29%
O=C(COc1ccccc1)n1nc(-c2ccc(Cl)cc2)nc1NCc1ccco1,21µM*,?,29%,?,16µM*
Cc1c(NC(=O)c2ccco2)cccc1-c1nc2cccnc2s1,-15%,-2%,6%,24µM*,-11%
Brc1ccc(C=Nc2ccc3c(c2)OCCOCCOCCO3)s1,0%,2%,0%,11µM*,-1%
CCCC(=O)Oc1cccc(C2NC(=O)c3ccccc3O2)c1 (configuration not stated),-4%,2%,1%,-11%,.
N#CCCn1c(=O)c(-c2cc(F)cc(F)c2)nc2cnc(Oc3cccc(Cl)c3)nc21,.,.,.,.,-38%
SMILES,ELG1 genotoxic,Rab9 promoter act,NPC1 prom act,FLuc counter,SMN2 splice up
Cc1ccc2c(COC(=O)c3n[nH]c4ccccc34)cc(=O)oc2c1,4.6µM*,12%,?,5.4µM*,.
COC1CCN(C(=O)c2ccc3oc(C(C)C)nc3c2)CC1,8%,6%,1%,-16%,.
CCOc1c(OC(C)=O)ccc(/C=C/c2ccc3cccc(OC(C)=O)c3n2)c1[N+](=O)[O-],-3%,?,?,?,24%
CCOC(=O)CCCSc1nc(-c2ccc3c(c2)OCO3)cc(C(F)(F)F)c1C#N,-1%,-3%,0%,2%,2%
CCOc1ccc(OCc2ccc(C(=O)O)o2)cc1,?,0.28µM*,?,3.4µM*,0.89µM*
CCc1ccc(N2CC(C(=O)Nc3ccc(S(=O)(=O)N4CCOCC4)cc3)CC2=O)cc1 (configuration not stated),4%,0%,-2%,-5%,.
O=C(c1cc(COc2cccc(C(F)(F)F)c2)on1)N1CCC(c2ccccc2)CC1,-12%,-4%,0%,6%,.
CC(=O)Oc1ccc(/C=C2/C(=O)N(c3ccccc3)N=C2C)cc1,1%,2%,-3%,24µM*,.
COc1cc(NC(=O)CSc2nc(-c3ccc(C(C)C)cc3)no2)cc(OC)c1,.,.,.,2.7µM*,.
CCOC(=O)N1CCC(NC(=O)c2ccc3c(Cl)c4c(nc3c2)CCCC4)CC1,-4%,-4%,-3%,-2%,-22%
CCCSc1nnc(NC(=O)Nc2ccc(C)cc2)s1,-3%,-2%,2%,0%,.
CC(/C=C1\SC(=S)N(CCC(=O)Nc2ccccc2O)C1=O)=C\c1ccccc1,-2%,7%,6%,2%,.
COc1ccc(Nc2ncccc2C(=O)O)cc1,15µM*,?,?,15µM*,-7%
O=C(NC1CCCCC1)C(c1ccccc1F)N(C(=O)c1csnn1)C1CCCC1 (configuration not stated),-5%,9%,-37%,1%,.
CCC(C)C(NC(=O)c1ccccc1NC(=O)c1ccccc1)C(=O)O (configuration not stated),-2%,0%,-2%,3%,.
